According to PubChem BioAssay (EPA / NIEHS):
Inconclusive results are not listed. Calls of active or inactive are those of the source. The calls were made as follows: active = hit-call score of the fitted dose curve at least 0.9, where 1 is the maximum; inconclusive = response in the unintended direction; inactive = score below 0.9.

Biological target: Estrogen receptor (Homo sapiens) (UniProt P03372)
Assay: OT_ER_ERaERa_1440: Odyssey Thera (OT) 24-hour HEK293T Protein-Complementation Assay for Estrogen Receptor-alpha/-alpha Homodimer (AID 2283349);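 also: hits raise fluorescence above DMSO for agonists and antagonists alike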
How it was run: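 Cells (HEK293T) carrying the fragment-tagged ERα LBD (aa 310-547) pair are treated with chemical for 24 hours. Nuclear and/or cytoplasmic fluorescence is then quantified on a laser scanning cytometer. Activity is scored as signal gain against DMSO.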

Estrogen receptor (Homo sapiens), sequence (P03372 whole entry, looked up, the tested form may be a part): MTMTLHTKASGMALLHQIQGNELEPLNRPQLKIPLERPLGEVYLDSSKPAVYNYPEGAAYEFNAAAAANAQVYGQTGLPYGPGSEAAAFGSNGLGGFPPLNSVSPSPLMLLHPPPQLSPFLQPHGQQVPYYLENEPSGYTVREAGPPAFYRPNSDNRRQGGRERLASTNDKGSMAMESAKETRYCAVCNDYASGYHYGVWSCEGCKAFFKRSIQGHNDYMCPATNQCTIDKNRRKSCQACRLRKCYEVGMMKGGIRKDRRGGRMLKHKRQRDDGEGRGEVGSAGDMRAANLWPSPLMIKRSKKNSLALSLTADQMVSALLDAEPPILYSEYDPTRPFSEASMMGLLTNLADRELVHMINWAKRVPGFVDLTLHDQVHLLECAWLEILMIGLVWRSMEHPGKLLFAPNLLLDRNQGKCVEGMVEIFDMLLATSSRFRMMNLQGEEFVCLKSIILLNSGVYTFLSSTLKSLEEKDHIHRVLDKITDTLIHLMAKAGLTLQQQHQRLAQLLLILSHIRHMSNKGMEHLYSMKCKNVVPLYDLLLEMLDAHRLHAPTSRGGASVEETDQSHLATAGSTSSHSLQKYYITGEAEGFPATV

Row | Compound | outcome | AC50
1 | CCCCC(CC)COS(=O)(=O)O (stereo not drawn) | inactive | 
2 | C=C[Si](OCCOC)(OCCOC)OCCOC | inactive | 
3 | COc1ccc(-c2coc3cc(O)cc(O)c3c2=O)cc1 |  | 13.7 µM (active)
4 | CCCCCCCOC(=O)c1ccc(O)cc1 |  | 12.3 µM (active)
5 | CCCCC/C=C\C/C=C\CCCCCCCC(=O)O | inactive | 
6 | O=c1c(O)c(-c2ccc(O)cc2O)oc2cc(O)cc(O)c12 | inactive | 
7 | O=C(O)c1cc(O)c2ccccc2c1O | inactive | 
8 | CCCCNS(=O)(=O)c1ccc(C)cc1 | inactive | 
9 | CCCCCCCCC(CO)CCCCCC (stereo not drawn) | inactive | 
10 | CC1=CCC2CC1C2(C)C (stereo not drawn) | inactive | 
11 | C=CCOC(=O)c1ccc(C(=O)OCC=C)c(C(=O)OCC=C)c1 | inactive | 
12 | CCCCC(=O)O | inactive | 
13 | N#Cc1ccc(C(c2ccc(C#N)cc2)n2cncn2)cc1 | inactive | 
14 | CCCCCCOC(=O)CCCCC(=O)OCCCCCC | inactive | 
15 | CCOC(=O)c1ccccc1C | inactive | 
16 | CCOC(=O)C1=NOC(c2ccccc2)(c2ccccc2)C1 | inactive | 
17 | CN(C)c1ccc2nc3ccc(=[N+](C)C)cc-3sc2c1 | inactive | 
18 | CCCCC(C=O)CC (stereo not drawn) | inactive | 

Biological target: Estrogen receptor (Homo sapiens) (UniProt P03372)
Assay: OT_ER_ERaERa_0480: Odyssey Thera (OT) 8-hour HEK293T Protein-Complementation Assay for Estrogen Receptor-alpha/-alpha Homodimer (AID 2283351);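 also: rise in fluorescence from reassembled reporter fragments on ERα LBD homodimer in nucleus or whole cell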
How it was run: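 Read-out: fluorescence intensity rise relative to DMSO, nuclear for agonists, nuclear plus cytoplasmic for antagonists. Construct is the ERα LBD (aa 310-547) homodimer fragment-complementation pair, stably expressed in HEK293T; exposure 8 h.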

Row | Compound | outcome | AC50
19 | CCCCC(CC)COS(=O)(=O)O (stereo not drawn) | inactive | 
20 | C=C[Si](OCCOC)(OCCOC)OCCOC | inactive | 
21 | COc1ccc(-c2coc3cc(O)cc(O)c3c2=O)cc1 |  | 12.3 µM (active)
22 | CCCCCCCOC(=O)c1ccc(O)cc1 |  | 12.3 µM (active)
23 | CCCCC/C=C\C/C=C\CCCCCCCC(=O)O | inactive | 
24 | O=c1c(O)c(-c2ccc(O)cc2O)oc2cc(O)cc(O)c12 | inactive | 
25 | O=C(O)c1cc(O)c2ccccc2c1O | inactive | 
26 | CCCCNS(=O)(=O)c1ccc(C)cc1 | inactive | 
27 | CCCCCCCCC(CO)CCCCCC (stereo not drawn) | inactive | 
28 | CC1=CCC2CC1C2(C)C (stereo not drawn) | inactive | 
29 | C=CCOC(=O)c1ccc(C(=O)OCC=C)c(C(=O)OCC=C)c1 | inactive | 
30 | CCCCC(=O)O | inactive | 
31 | N#Cc1ccc(C(c2ccc(C#N)cc2)n2cncn2)cc1 | inactive | 
32 | CCCCCCOC(=O)CCCCC(=O)OCCCCCC | inactive | 
33 | CCOC(=O)c1ccccc1C | inactive | 
34 | CCOC(=O)C1=NOC(c2ccccc2)(c2ccccc2)C1 | inactive | 
35 | CN(C)c1ccc2nc3ccc(=[N+](C)C)cc-3sc2c1 |  | 50 µM (active)
36 | CCCCC(C=O)CC (stereo not drawn) | inactive | 

Biological target: T1, Estrogen receptor (Homo sapiens) + Estrogen receptor beta (Homo sapiens) (UniProt P03372+Q92731)
Assay: OT_ER_ERaERb_0480: Odyssey Thera (OT) 8-hour HEK293T Protein-Complementation Assay for Estrogen Receptor-alpha/-beta Heterodimer (AID 2283352)
How it was run: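 Human HEK293T cells were treated for 8 hours and receptor heterodimerisation was detected through reconstitution of a fluorescent reporter split between ER-alpha and ER-beta ligand-binding domains. Activity was analysed as gain of signal against DMSO.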

T1 sequence (P03372 whole entry, looked up): as the sequence (P03372 whole entry, looked up, the tested form may be a part) above
T1 sequence (Q92731 whole entry, looked up): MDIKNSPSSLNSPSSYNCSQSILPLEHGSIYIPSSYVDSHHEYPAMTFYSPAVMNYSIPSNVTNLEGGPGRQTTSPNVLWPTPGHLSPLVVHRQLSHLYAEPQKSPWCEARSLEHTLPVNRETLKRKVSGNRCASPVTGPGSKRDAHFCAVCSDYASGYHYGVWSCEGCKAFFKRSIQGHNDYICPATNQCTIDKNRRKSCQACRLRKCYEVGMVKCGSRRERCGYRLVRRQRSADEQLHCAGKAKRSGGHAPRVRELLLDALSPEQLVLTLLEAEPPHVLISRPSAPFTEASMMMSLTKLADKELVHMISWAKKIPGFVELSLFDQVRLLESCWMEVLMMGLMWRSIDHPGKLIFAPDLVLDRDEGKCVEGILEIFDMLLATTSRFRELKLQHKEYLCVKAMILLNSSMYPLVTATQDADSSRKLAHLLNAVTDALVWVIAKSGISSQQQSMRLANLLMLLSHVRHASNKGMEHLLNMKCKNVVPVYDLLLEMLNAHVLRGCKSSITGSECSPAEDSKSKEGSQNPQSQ

Row | Compound | outcome | AC50
37 | CCCCC(CC)COS(=O)(=O)O (stereo not drawn) | inactive | 
38 | COc1ccc(-c2coc3cc(O)cc(O)c3c2=O)cc1 |  | 2.91 µM (active)
39 | CCCCCCCOC(=O)c1ccc(O)cc1 |  | 5.32 µM (active)
40 | CCCCCCCCC(CO)CCCCCC (stereo not drawn) | inactive | 
41 | CC1=CCC2CC1C2(C)C (stereo not drawn) | inactive | 
42 | C=CCOC(=O)c1ccc(C(=O)OCC=C)c(C(=O)OCC=C)c1 | inactive | 
43 | CCCCC(=O)O | inactive | 
44 | N#Cc1ccc(C(c2ccc(C#N)cc2)n2cncn2)cc1 | inactive | 
45 | CCCCCCOC(=O)CCCCC(=O)OCCCCCC | inactive | 
46 | CCOC(=O)c1ccccc1C | inactive | 
47 | CCOC(=O)C1=NOC(c2ccccc2)(c2ccccc2)C1 | inactive | 
48 | CN(C)c1ccc2nc3ccc(=[N+](C)C)cc-3sc2c1 |  | 76.6 µM (active)
49 | CCCCC(C=O)CC (stereo not drawn) | inactive | 

Biological target: T1, Estrogen receptor (Homo sapiens) + Estrogen receptor beta (Homo sapiens)
Assay: OT_ER_ERaERb_1440: Odyssey Thera (OT) 24-hour HEK293T Protein-Complementation Assay for Estrogen Receptor-alpha/-beta Homodimer (AID 2283356);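 also: heteromer of ER alpha and ER beta binding domains; hits raise reporter fluorescence and both agonists and antagonists give an increase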
How it was run: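 24 h exposure; HEK293T PCA cells with ERα/ERβ LBD fragments; signal rise in nuclear or whole-cell fluorescence over vehicle.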

Row | Compound | outcome | AC50
50 | CCCCC(CC)COS(=O)(=O)O (stereo not drawn) | inactive | 
51 | COc1ccc(-c2coc3cc(O)cc(O)c3c2=O)cc1 |  | 5.37 µM (active)
52 | CCCCCCCOC(=O)c1ccc(O)cc1 |  | 12.2 µM (active)
53 | CCCCCCCCC(CO)CCCCCC (stereo not drawn) | inactive | 
54 | CC1=CCC2CC1C2(C)C (stereo not drawn) | inactive | 
55 | C=CCOC(=O)c1ccc(C(=O)OCC=C)c(C(=O)OCC=C)c1 | inactive | 
56 | CCCCC(=O)O | inactive | 
57 | N#Cc1ccc(C(c2ccc(C#N)cc2)n2cncn2)cc1 | inactive | 
58 | CCCCCCOC(=O)CCCCC(=O)OCCCCCC | inactive | 
59 | CCOC(=O)c1ccccc1C | inactive | 
60 | CCOC(=O)C1=NOC(c2ccccc2)(c2ccccc2)C1 | inactive | 
61 | CN(C)c1ccc2nc3ccc(=[N+](C)C)cc-3sc2c1 |  | 12 µM (active)
62 | CCCCC(C=O)CC (stereo not drawn) | inactive | 

Biological target: Estrogen receptor beta (Homo sapiens) (UniProt Q92731)
Assay: OT_ER_ERbERb_0480: Odyssey Thera (OT) 8-hour HEK293T Protein-Complementation Assay for Estrogen Receptor-beta/-beta Homodimer (AID 2283357);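 also: active means signal gain over DMSO baseline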
How it was run: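 Homodimerization of ER-beta LBD measured by protein-fragment complementation in HEK293T; 8 h dosing; fixed, Draq5 counterstain; fluorescence intensity gain over DMSO baseline, positive fitting direction; laser scanning cytometry.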

Estrogen receptor beta (Homo sapiens), sequence (Q92731 whole entry, looked up): as above

Row | Compound | AC50 | outcome
63 | COc1ccc(-c2coc3cc(O)cc(O)c3c2=O)cc1 | 2.05 µM (active) | 
64 | CCCCCCCOC(=O)c1ccc(O)cc1 | 2.68 µM (active) | 
65 | CCCCCCCCC(CO)CCCCCC (stereo not drawn) |  | inactive
66 | CC1=CCC2CC1C2(C)C (stereo not drawn) |  | inactive
67 | C=CCOC(=O)c1ccc(C(=O)OCC=C)c(C(=O)OCC=C)c1 |  | inactive
68 | N#Cc1ccc(C(c2ccc(C#N)cc2)n2cncn2)cc1 |  | inactive
69 | CCCCCCOC(=O)CCCCC(=O)OCCCCCC |  | inactive
70 | CCOC(=O)c1ccccc1C |  | inactive
71 | CCOC(=O)C1=NOC(c2ccccc2)(c2ccccc2)C1 |  | inactive
72 | CN(C)c1ccc2nc3ccc(=[N+](C)C)cc-3sc2c1 | 70.8 µM (active) | 
73 | CCCCC(C=O)CC (stereo not drawn) |  | inactive
